# Source: PubChem (National Center for Advancing Translational Sciences (NCATS))
# Only some compounds are listed: those with a hit (about 9.3% of all), similar ones and a draw of the others.
# VACV mCherry inh: qHTS for Stage-Specific Inhibitors of Vaccinia Orthopoxvirus: mCherry Reporter Primary qHTS | Vaccinia virus mCherry reporter infection, fluorescence | Potency, µM (series often up to 36.5 µM), for inactives: at the highest dose activity change, negative = inhibition, most hits filed as inhibitors | 310,000 tested, 0.63% active; calls by dose curve; tested in A549 cells; further: potency means the concentration at half of the fitted maximal effect; nearly all actives have a fitted effect of over 35% in size
# Vaccinia Venus: qHTS for Stage-Specific Inhibitors of Vaccinia Orthopoxvirus: Venus Reporter Primary qHTS. Vaccinia virus Venus reporter expression, fluorescence. Potency, µM (series often up to 36.5 µM), for inactives: at the highest dose activity change, negative = inhibition, hits mostly inhibitors. 330,000 tested, 0.46% active; calls by dose curve; tested in A549 cells; further: potency means the concentration at half of the fitted maximal effect; nearly all actives have a fitted effect of over 30% in size
# Sm TGR inh: qHTS Assay for the Inhibitors of Schistosoma Mansoni Peroxiredoxins; purified TGR, DTNB reduction, TNB absorbance 405 nm; Schistosoma mansoni thioredoxin glutathione reductase (TGR), Q962Y6; Potency, µM (top dose mostly 114 µM), inactives show top-dose activity change, negative = inhibition, most hits filed as inhibitors; AID 485364, 2010; 360,000 tested, 3% active; further: potency means the concentration at half of the fitted maximal effect; nearly all actives have a fitted effect of over 60% in size
#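 TGR 20 nM + NADPH 100 uM (dispensed conc.), cpd preinc 15 min RT; start with NADPH (500 uM addition) then DTNB (15 mM addition). Kinetic TNB absorbance, 405 nm filter. Four-parameter Hill fit across titration.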
# HCMV antiviral: qHTS Assay for inhibitors of the human cytomegalovirus (HCMV); HFF cells, HCMV-luciferase reporter, 72 h; hits give low values; activity change, negative = inhibition, % at 57.5 µM; 410,000 tested, 4.5% active; AID 1259415, 2018; in the data active means activity change below about -60%; inconclusive means no clear call, values can overlap the other calls; inactive means above about -39%
#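 Compounds were evaluated in HFFs infected with an HCMV luciferase reporter virus (MOI 1 PFU/cell). Luciferase in lysates collected 72 h post infection served as the replication measure.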
# HCV inh: qHTS Assay for Inhibitors of Hepatitis C Virus (HCV); Potency, µM (series often up to 41.8 µM), for the others: top-dose activity change, negative = inhibition, usual class: inhibitors; Huh7.5.1 HCVcc-Cre infection, luciferase reporter, 44 h; 340,000 tested, 3.4% active; further: potency means the concentration at half of the fitted maximal effect
#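 Antiviral activity was scored by luciferase reporter output from cells infected with HCVcc-Cre (~0.5 moi) in presence of compound, 44 h infection period, cells seeded 1,000/well 4 h prior.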
# FMDV antiviral: High Throughput Screening for Foot and Mouth Disease Virus Antivirals. FMDV antiviral cell-based qHTS. Potency, µM (doses to about 57.9 µM), for inactives: top-dose activity change, negative = inhibition, hits mostly inhibitors. 410,000 tested, 1.2% active. AID 1159524, 2015; calls by dose curve; tested in HEK293T cells; further: read-out not given here; potency means the concentration at half of the fitted maximal effect; nearly all actives have a fitted effect of over 45% in size
# Starred values were filed as active, the others as inactive; i = inactive; ? = inconclusive; . = not tested or not shown; [ ] = remark or other dose. Unless noted, the call rests on the fitted dose curve; in most records, active means well fitted curve in the direction sought with a large enough effect; inconclusive means small, poorly fitted or top-dose-only effect, or another doubt; inactive means no such curve, though single readings can be large; an effect the other way counts as inactive or inconclusive. On the % scale 0 is the no-effect control and ±100 the full control effect.
SMILES,VACV mCherry inh,Vaccinia Venus,Sm TGR inh,HCMV antiviral,HCV inh,FMDV antiviral
CCN(C[C@H]1N[C@@](CC)(C(=O)OC)[C@H]2C(=O)N(C)C(=O)[C@@H]12)C(=O)Nc1ccc(C)cc1,i,?,.,-4,3.2µM*,0%
CC(C)C[C@H]1CN([C@@H](CC(C)C)CN2CCC[C@@H]2CN2C(=S)NC[C@@H]2Cc2ccc(O)cc2)C(=S)N1CC1CCCCC1,-11%,-27%,.,-22,.,-19%
CC(=O)c1ccc(Cc2ccc(C(C)=O)cc2)cc1,-3%,3%,1%,-88*,0%,-9%
Cc1cccc(N(CC(=O)Nc2cccnc2)S(C)(=O)=O)c1,.,.,-7%,-8,2%,-9%
Cc1cc(NC(=O)c2ccc(Br)cc2)nc(C)n1,-2%,-15%,4%,-5,-1%,-2%
O=C(O)CCCn1cc(NC(=O)COc2ccccc2)cn1,.,.,0%,9,6%,0%
CSc1ccc(CN2CCCCCC2)cc1,-9%,-1%,10%,16,-5%,-15%
CCOC(=O)/C=C/C(=O)OCC(=O)NCc1ccccc1,.,.,25µM*,-22,23%,-14%
COc1cc(O)cc2cc3c(c(O)c12)C(=O)CC(C)(O)O3 (configuration not stated),-15%,-15%,-5%,?,?,30%
O=C(Cc1ccc(Br)cc1)NC1CCN(Cc2ccccc2)CC1,5%,-3%,2%,?,10µM*,-24%
O=C(COc1ccc(Br)cc1CO)Nc1ccccc1,.,.,4%,24,16µM*,28%
Cn1c(O)c(C2=NN(C(=O)CCl)C(c3ccccc3)C2)c(=O)n(C)c1=O (configuration not stated),.,.,13µM*,4,-4%,-12%
COc1ccc(NC(=O)CCS(=O)(=O)c2nc(-c3cccs3)cc(C(F)(F)F)n2)cc1,-10%[7.34 µM],-16%[7.34 µM],20µM*,-101*,.,?
COc1ccc(C(C)=O)cc1COC(=O)CSCC(=O)Nc1ccc(C)cc1,-17%,0%,35µM*,-16,0%,1%
CCn1c(SCC(=O)N/N=C/c2ccc(C)o2)nnc1-c1ccc(C(C)(C)C)cc1,-19%,-18%,-6%,-11,?,32µM*
CC(C)CNCC1OCc2ccccc2CO1,-17%,-4%,5%,-21,?,-5%
Cc1ccc(C)n1-c1ccc(N(C)C)cc1,i,-10%,32µM*,?,-27%,-13%
C=C1CCN([C@@H](Cc2ccccc2)C(=O)NCCC(C)C)S(=O)(=O)c2ccccc21,-14%,-19%,.,-15,?,-4%
CCCc1cc(NCCCO)n2c(nc3ccccc32)c1C#N,19%[7.34 µM],11%[7.34 µM],13%,66,?,-13%
CCCCN(C)CCCNC(=O)Cn1ncc2c3ccccc3n(Cc3cc(C)ccc3C)c2c1=O,-5%,-25%,-18%,-99*,.,-22%
CCCCC/C=C\C/C=C\CCCCCCCC(=O)O,-33%[3.33 µM],-63%[3.33 µM],.,.,.,5%[6.7 µM]
Cc1ccc(S(=O)(=O)N(CC(O)CN(C)C)c2ccccc2)cc1 (configuration not stated),-12%,?,-10%,22,1%,-16%
CC(C)N(C(=O)CN1C(=O)C(=O)c2ccccc21)c1ccccc1,-24%,-3%,1%[57.1 µM],-6,2%,28%
Cc1[nH]n(-c2ccccc2)c(=O)c1C=Nc1cccc2cccnc12,13µM*,?,3%,-63*,3.5µM*,-23%
Cc1nc(N2CCN(Cc3ccc4c(c3)OCO4)CC2)c2cc(-c3ccccc3)sc2n1,?,-17%,-3%,-3,?,-12%
SMILES,VACV mCherry inh,Vaccinia Venus,Sm TGR inh,HCMV antiviral,HCV inh,FMDV antiviral
CCCCC[C@@H](C)N1C[C@@H](COCc2ccccc2)Oc2cc(N3CC[C@@H](N(C)C)C3)ccc2S1(=O)=O,-16%,-21%,.,-20,.,-10%
COC(=O)C1=C(C)NC(=S)NC1c1ccc(-c2cc(Cl)ccc2Cl)o1 (configuration not stated),?,-15%,13µM*,-13,?,-27%
CCc1ccc(NC(=O)CN2CCN(C3CCCCC3)C(=O)C2=O)cc1,-4%,-6%,4%,-6,.,-15%
CCOc1ccc(NC(=O)c2ccco2)cc1,-5%,-14%,-9%,16,9%,-22%
CC1CCCN(Cc2c(O)ccc3c2O/C(=C\c2ccco2)C3=O)C1 (configuration not stated),-6%,2%,25µM*,-14,34%,-3%
CC1CCN(c2ccccc2NC(=O)c2ccc([N+](=O)[O-])o2)CC1,14%,9%,-5%,-10,-26%,-2%
NC(c1ccncc1)c1ccc(Cl)cc1 (configuration not stated),i,-9%,.,-1,.,-11%
Cc1ccc(-n2c(-c3ccccc3)c[n+]3c2CCc2ccccc2-3)c(C)c1,?,?,3%,-97*,?,2.8µM*
OC(CCN1CCCCC1)c1ccc(-c2ccccc2)cc1 (configuration not stated),.,.,6%,14,?,11%
Cc1ccc2c(c1)N(CC(=O)N1CCN(c3ccccc3)CC1)C(=O)C(C)O2 (configuration not stated),-8%,0%,-4%,-12,-7%,-16%
N#CC(C#N)=Cc1cc2ccccc2nc1N1CCOCC1,-17%,-5%,7.1µM*,84,6%,-2%
CCCC(=O)NC(c1ccccc1OC)c1ccc2cccnc2c1O (configuration not stated),10µM*,?,-10%,.,3.5µM*,-12%
Cc1ccc(NC(CNS(=O)(=O)c2ccc(Cl)cc2)c2ccccc2)cc1 (configuration not stated),-28%,?,-3%,-80*,?,-12%
S=C(NCc1ccco1)Nc1ccc(Cl)cn1,.,.,3.2µM*,-5,?,14%
CC(C)S(=O)(=O)c1oc(-c2ccc(F)cc2)nc1S(=O)(=O)c1ccccc1,-19%[7.34 µM],-12%[7.34 µM],0.89µM*,-97*,.,16µM*
O=C(O)c1sccc1Oc1ccc(F)cc1[N+](=O)[O-],-2%,-6%,-24%,-15,9%,-6%
Cc1nnc(Nc2ccc3c(c2)OCO3)c2ccccc12,-8%,9%,-35%,-91*,25%,40%
Cc1cc(C)n(C(=O)CCN2C(=O)c3ccccc3C2=O)n1,-9%,0%,26%,-3,2%,.
COC1(OC)N=C(N)C2(C#N)C(c3ccc(F)cc3)C12C#N (configuration not stated),i,-17%,-15%,-31,22%,-7%
COc1ccccc1N(C)S(=O)(=O)c1ccc(C(=O)OC(C)C(=O)NCc2ccc3c(c2)OCO3)cc1 (configuration not stated),i,-11%,-1%,-25,11µM*,?
O=C(NCc1ccc2c(c1)OCO2)[C@H]1[C@H](CO)[C@H]2Cn3c(cccc3=O)[C@@H]1N2Cc1ccccc1,.,.,.,-9,.,.
Cc1ccc(C(=O)C(c2ccccc2)N2Cc3ccccc3C2=N)cc1 (configuration not stated),-25%,?,-6%,.,?,32µM*
Cc1ccc(C(=O)CSc2nc(C)cc(C)c2C(=O)Nc2cccc(C)c2)cc1,-10%,-14%,2%,14,.,-12%
